We go through 25 compounds from PubChem BioAssay AID463173 (ICCB-Longwood Screening Facility, Harvard Medical School, 2010).

Hit rate of the full screen: of about 52,000 compounds, about 4,300 (8.3%) were called active. Cut-off read from the data, not from the text of the source: active = survival mostly below about 52% (no sharp cut-off); inactive = mostly above about 56%. Many of the other results were omitted from the sample, so actives are more common in it than they were.

The test system of this assay is DeltatarO mutant. Nature of the assay: S. aureus survival, RN4220 and DeltatarO strains – OD600, teichoic acid synthesis inhibitors, primary screen (AID 463173). As to conditions: S. aureus RN4220 wild type/DeltatarO growth, OD600, 18 h, active compounds read low, screened at 18.75 µg/mL (by protocol).
For the compound `CCc1ccccc1NC(=O)c1ccc(F)c(S(=O)(=O)N2CCN(c3cccc(Cl)c3)CC2)c1`, the survival is 88% (inactive).

As to `O=C(Nc1ccc(-c2nc3cc(Cl)ccc3o2)cc1)c1cc2ccccc2o1`, the survival was 52% (inactive).

For the compound `O=C(CSc1nc(Nc2ccc(F)cc2)c2ccccc2n1)c1ccc(F)cc1`, the survival was 124% (inactive).

`CCCCn1c(CNC(=O)C23CC4CC(CC(C4)C2)C3)nnc1SCC(=O)Nc1ccc(C)cc1`: the survival was 36% (active).

For the compound `O=S(=O)(Nc1ccc(F)cc1F)c1ccc(-n2cccn2)cc1`, the survival is 70% (inactive).

Regarding `COC(=O)Cn1c(C(O)c2ccccc2)nc2ccccc21` (stereo not given), the survival was 71% (inactive).

Consider `CCOC(=O)c1ccc(NC(=O)c2csc3c2CCCCC3)cc1`, for which the survival was 39% (active).

For `CCOc1ccccc1NC(=O)C1CCN(S(=O)(=O)c2ccc3c(c2)CCCN3C(C)=O)CC1`, the survival was 75% (inactive).

As to `Cc1ccc(Cl)cc1NC(=O)/C(C#N)=C\c1cn(Cc2ccc(F)cc2)c2ccccc12`, the survival is 98% (inactive).

As for `COCCNc1ccc(-c2nc(-c3ccco3)no2)cc1[N+](=O)[O-]`, the survival is 54% (inactive).

Take `COc1ccc(NC(=O)CSc2nc3ccccc3[nH]2)cc1`: the survival was 70% (inactive).

Turning to `CCOC(=O)c1c(NC(=O)c2cc(-c3ccc(OC)c(OC)c3)on2)sc(C)c1C`, the survival was 42% (active).

In the case of `COc1ccc2c(c1)c1c(c(=O)n(Cc3ccccc3)c(=O)n1Cc1ccc(C)cc1)n2C`, the survival was 80% (inactive).

As to `CC1=C(C(=O)Nc2ccccc2C)C(c2ccccn2)n2ncnc2N1` (stereo not given), the survival is 94% (inactive).

On to `CCN1/C(=C\C(=O)C2CC2)Sc2ccccc21`, for which the survival is 81% (inactive).

As for `COc1ccc(C)c2sc(N(Cc3cccnc3)C(C)=O)nc12`, the survival was 80% (inactive).

In the case of `CCN(CC)N=Nc1ccc(S(=O)(=O)Nc2nc(C)cc(C)n2)cc1`, the survival is 100% (inactive).

As to `COc1ccc(OC)c(NC(=O)c2cnn(-c3ccc(C)cc3)c2C2CCNCC2)c1`, the survival is 92% (inactive).

On to `CCc1ccccc1NC(=O)Cc1c(C(=O)O)[nH]c2ccc(Cl)cc12`, for which the survival is 80% (inactive).

In the case of `CCCN(C(=O)c1cc2c(=O)oc3ccccc3c2s1)c1cccc(Cl)c1`, the survival was 47% (inactive).

Consider `CCC(=O)N1CCc2cc(Br)cc(S(=O)(=O)N3CCC(C(=O)NC(C)(C)C)CC3)c21`, for which the survival is 84% (inactive).

`Cn1c2c(c(=O)n(C)c1=O)C(c1ccccc1[N+](=O)[O-])CC(=O)N2` (stereo not given): the survival is 93% (inactive).

As to `CCOC(=O)c1c(NC(=O)/C=C/c2ccc(OC)cc2)sc2c1CCC(C)C2` (stereo not given), the survival is 23% (active).

Regarding `O=C(NCc1ccccc1Cl)C1CCCN(c2nc3ccccc3n3cccc23)C1` (stereo not given), the survival is 46% (active).

As for `CC(=O)C1=C(c2cccc([N+](=O)[O-])c2)N(C(C)=O)n2c(nnc2-c2ccc(C)cc2)S1`, the survival is 89% (inactive).
